Assay results taken from publication PMC5700166.
Positions count from the first letter of the chain named.

Assays:
Test in all cases: protein-binding microarray (PBM); PBM: ~300 nM protein, 6 mM HEPES pH 7.8, 80 mM KCl, 0.5 mM EDTA, 0.5 mM EGTA, 6% glycerol, 35 ng/ul poly-dIdC, 1% milk, 1 h, room temperature; Ap Aiptasia and Nv Nematostella (sea anemones) / Co Capsaspora / Aq Amphimedon (sponge) / Dm Drosophila / Hu human; RHD is the Rel homology domain; high values mean tight binding
Settings in all cases: dsDNA, one strand shown
GST-Ap-NF-kB RHD = target: T1, GST-Ap-NF-kB RHD (Exaiptasia pallida (Aiptasia), UniProt A0A913YAJ5 2-422)
T1 sequence: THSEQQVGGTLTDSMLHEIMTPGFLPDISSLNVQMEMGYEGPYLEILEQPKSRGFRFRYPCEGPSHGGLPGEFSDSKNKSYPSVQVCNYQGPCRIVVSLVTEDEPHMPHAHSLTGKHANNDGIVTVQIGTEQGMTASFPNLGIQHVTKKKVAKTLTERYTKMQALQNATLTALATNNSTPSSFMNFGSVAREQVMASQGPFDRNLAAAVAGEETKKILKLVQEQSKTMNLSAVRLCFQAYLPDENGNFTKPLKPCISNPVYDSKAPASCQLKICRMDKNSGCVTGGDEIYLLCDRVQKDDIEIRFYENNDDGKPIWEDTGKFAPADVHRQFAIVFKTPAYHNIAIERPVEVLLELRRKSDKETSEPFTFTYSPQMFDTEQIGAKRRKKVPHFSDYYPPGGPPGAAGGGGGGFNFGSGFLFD

[1] = target: T2, GST-Nv-NF-kB (Cys allele) (Nematostella vectensis, UniProt E5G601 2-411)
T2 sequence: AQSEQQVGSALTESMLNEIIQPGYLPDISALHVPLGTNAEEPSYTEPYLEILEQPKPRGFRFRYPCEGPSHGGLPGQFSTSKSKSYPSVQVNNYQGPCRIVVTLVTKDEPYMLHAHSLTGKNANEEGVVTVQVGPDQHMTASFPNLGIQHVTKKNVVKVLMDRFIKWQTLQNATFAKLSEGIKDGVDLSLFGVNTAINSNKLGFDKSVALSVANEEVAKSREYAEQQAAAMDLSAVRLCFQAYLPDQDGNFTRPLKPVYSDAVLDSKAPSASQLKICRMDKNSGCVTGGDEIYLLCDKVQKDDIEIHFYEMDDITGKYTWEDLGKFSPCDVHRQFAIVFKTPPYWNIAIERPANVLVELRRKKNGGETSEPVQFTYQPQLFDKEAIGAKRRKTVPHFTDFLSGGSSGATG

[2] = target: T3, GST-Nv-NF-kB (Ser allele) (Nematostella vectensis, UniProt A7UNT2 2-411)
T3 sequence: T2 sequence with Q21R, C66S, S207N, E215Q, V217A, E225K, A268E, D399E

GST-Co-NF-kB = target: T4, GST-Co-NF-kB (Capsaspora owczarzaki, UniProt F1ARL5 200-546)
T4 sequence: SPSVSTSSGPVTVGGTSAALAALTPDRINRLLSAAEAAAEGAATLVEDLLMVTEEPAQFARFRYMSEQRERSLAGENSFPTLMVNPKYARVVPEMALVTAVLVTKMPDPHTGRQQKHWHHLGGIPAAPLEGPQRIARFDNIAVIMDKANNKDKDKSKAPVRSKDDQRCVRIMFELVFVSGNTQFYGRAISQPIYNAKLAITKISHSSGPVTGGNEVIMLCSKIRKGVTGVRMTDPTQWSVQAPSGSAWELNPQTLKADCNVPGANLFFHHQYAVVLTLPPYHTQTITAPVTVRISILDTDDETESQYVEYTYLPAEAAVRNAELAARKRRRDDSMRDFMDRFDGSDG

GST-Dm-Relish = target: T5, GST-Dm-Relish (Drosophila melanogaster, UniProt Q94527 99-473)
T5 sequence: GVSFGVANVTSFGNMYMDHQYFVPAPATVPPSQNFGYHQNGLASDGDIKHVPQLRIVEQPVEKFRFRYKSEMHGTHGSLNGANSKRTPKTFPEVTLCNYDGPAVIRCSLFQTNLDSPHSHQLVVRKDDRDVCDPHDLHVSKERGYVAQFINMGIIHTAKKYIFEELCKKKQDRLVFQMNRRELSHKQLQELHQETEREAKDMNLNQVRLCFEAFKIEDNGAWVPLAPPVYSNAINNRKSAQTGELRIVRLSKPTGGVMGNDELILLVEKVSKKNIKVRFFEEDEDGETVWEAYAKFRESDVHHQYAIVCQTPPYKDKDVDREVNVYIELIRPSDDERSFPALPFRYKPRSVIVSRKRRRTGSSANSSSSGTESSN

GST-Aq-NF-kB = target: T6, GST-Aq-NF-kB (Amphimedon queenslandica, UniProt A9Y5G7 2-389)
T6 sequence: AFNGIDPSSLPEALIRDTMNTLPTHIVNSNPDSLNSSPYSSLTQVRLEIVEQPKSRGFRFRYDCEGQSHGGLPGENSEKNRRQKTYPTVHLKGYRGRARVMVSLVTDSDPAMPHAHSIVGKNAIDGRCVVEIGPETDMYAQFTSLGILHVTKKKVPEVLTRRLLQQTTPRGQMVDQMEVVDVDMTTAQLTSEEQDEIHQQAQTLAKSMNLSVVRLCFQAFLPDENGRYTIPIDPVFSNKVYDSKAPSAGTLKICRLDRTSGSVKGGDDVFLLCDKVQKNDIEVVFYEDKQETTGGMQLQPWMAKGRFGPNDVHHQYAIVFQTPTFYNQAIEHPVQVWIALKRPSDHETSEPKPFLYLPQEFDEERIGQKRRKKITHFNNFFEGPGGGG

GST-Hu-p50 = GST-Hu-p50 (Homo sapiens, UniProt P19838 7-356)
Chain of GST-Hu-p50 (P19838 7-356): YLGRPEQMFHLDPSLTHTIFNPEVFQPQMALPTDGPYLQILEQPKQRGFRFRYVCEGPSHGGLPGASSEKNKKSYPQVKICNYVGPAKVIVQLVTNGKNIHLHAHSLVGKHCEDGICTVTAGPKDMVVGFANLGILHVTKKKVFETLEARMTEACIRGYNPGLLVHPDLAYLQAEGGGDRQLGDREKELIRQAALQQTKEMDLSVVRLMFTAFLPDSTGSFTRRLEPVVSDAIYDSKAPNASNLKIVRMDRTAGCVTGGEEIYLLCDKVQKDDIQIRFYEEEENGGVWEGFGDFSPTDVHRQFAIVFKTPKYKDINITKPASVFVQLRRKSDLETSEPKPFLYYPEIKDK

Work on “CCGATTAACATCAGGATGCCCCCTGATGTTAATCGGGTCTTGATTCGCTTGACGCTGCTG” yielded a binding signal (GST-Ap-NF-kB RHD) of 4.93 z-score, a binding signal [1] of 4.06 z-score and a binding signal [2] of 2.93 z-score. The binding signal (GST-Co-NF-kB) was 1.55 z-score, the binding signal (GST-Dm-Relish) was 4.63 z-score and the binding signal (GST-Aq-NF-kB) was 5.09 z-score. The binding signal (GST-Hu-p50) was 4.35 z-score.
“CCGATTAACATCAAATATCCCCATGATGTTAATCGGGTCTTGATTCGCTTGACGCTGCTG” gave a binding signal (GST-Ap-NF-kB RHD) of 6.82 z-score, a binding signal [1] of 6.83 z-score and a binding signal [2] of 7.36 z-score. For the same sequence, the binding signal (GST-Co-NF-kB) was 4.59 z-score, the binding signal (GST-Dm-Relish) was 4.81 z-score and the binding signal (GST-Aq-NF-kB) was 4.67 z-score. For the same sequence, the binding signal (GST-Hu-p50) was 5.18 z-score.
With “CCGATTAACATCAGAGCTTCCCCTGATGTTAATCGGGTCTTGATTCGCTTGACGCTGCTG” the binding signal (GST-Ap-NF-kB RHD) was 4.5 z-score, the binding signal [1] was 5.06 z-score and the binding signal [2] was 5.75 z-score. It also gave a binding signal (GST-Co-NF-kB) of 4.37 z-score, a binding signal (GST-Dm-Relish) of 3.56 z-score and a binding signal (GST-Aq-NF-kB) of 4.57 z-score. It also gave a binding signal (GST-Hu-p50) of 4.17 z-score.
With “CCGATTAACATCAATCCCCACATTGATGTTAATCGGGTCTTGATTCGCTTGACGCTGCTG” the binding signal (GST-Ap-NF-kB RHD) was 3.58 z-score, the binding signal [1] was 4.03 z-score and the binding signal [2] was 3.93 z-score. It also gave a binding signal (GST-Co-NF-kB) of 2.61 z-score, a binding signal (GST-Dm-Relish) of 2.63 z-score and a binding signal (GST-Aq-NF-kB) of 2.58 z-score. For the same sequence, the binding signal (GST-Hu-p50) was 3.86 z-score.
Sequence “CCGATTAACATCACCGTGGGAAATGATGTTAATCGGGTCTTGATTCGCTTGACGCTGCTG” has a binding signal (GST-Ap-NF-kB RHD) of 1.9 z-score, a binding signal [1] of 2.4 z-score and a binding signal [2] of 2.68 z-score. For the same sequence, the binding signal (GST-Co-NF-kB) was 3.18 z-score, the binding signal (GST-Dm-Relish) was 1.32 z-score and the binding signal (GST-Aq-NF-kB) was 1.95 z-score. For the same sequence, the binding signal (GST-Hu-p50) was 2.29 z-score.
“CCGATTAACATCAGGGGATACACTGATGTTAATCGGGTCTTGATTCGCTTGACGCTGCTG” showed a binding signal (GST-Ap-NF-kB RHD) of 4.44 z-score, a binding signal [1] of 4.02 z-score and a binding signal [2] of 5.34 z-score. For the same sequence, the binding signal (GST-Co-NF-kB) was 3.62 z-score, the binding signal (GST-Dm-Relish) was 5.84 z-score and the binding signal (GST-Aq-NF-kB) was 4.05 z-score. It also gave a binding signal (GST-Hu-p50) of 3.83 z-score.
With “CCGATTAACATCAATGTTCCCCCTGATGTTAATCGGGTCTTGATTCGCTTGACGCTGCTG” the binding signal (GST-Ap-NF-kB RHD) was 6.95 z-score, the binding signal [1] was 6.49 z-score and the binding signal [2] was 7.58 z-score. The binding signal (GST-Co-NF-kB) was 11 z-score, the binding signal (GST-Dm-Relish) was 5.32 z-score and the binding signal (GST-Aq-NF-kB) was 6.17 z-score. For the same sequence, the binding signal (GST-Hu-p50) was 5.74 z-score.
“CCGATTAACATCAATAACCCCCCTGATGTTAATCGGGTCTTGATTCGCTTGACGCTGCTG” was tested, and the binding signal (GST-Ap-NF-kB RHD) was 6.33 z-score, the binding signal [1] was 5.55 z-score and the binding signal [2] was 5.48 z-score. The binding signal (GST-Co-NF-kB) was 4.7 z-score, the binding signal (GST-Dm-Relish) was 8.07 z-score and the binding signal (GST-Aq-NF-kB) was 6.46 z-score. It also gave a binding signal (GST-Hu-p50) of 5.76 z-score.
“CCGATTAACATCAAAACATTCCCTGATGTTAATCGGGTCTTGATTCGCTTGACGCTGCTG” was tested, and the binding signal (GST-Ap-NF-kB RHD) was 3.1 z-score, the binding signal [1] was 5.46 z-score and the binding signal [2] was 4.94 z-score. The binding signal (GST-Co-NF-kB) was 4.18 z-score, the binding signal (GST-Dm-Relish) was 3.87 z-score and the binding signal (GST-Aq-NF-kB) was 6.04 z-score. The binding signal (GST-Hu-p50) was 3.88 z-score.
With “CCGATTAACATCAGGGGAATGCATGATGTTAATCGGGTCTTGATTCGCTTGACGCTGCTG” the binding signal (GST-Ap-NF-kB RHD) was 5.82 z-score, the binding signal [1] was 7.06 z-score and the binding signal [2] was 7.76 z-score. The binding signal (GST-Co-NF-kB) was 5.53 z-score, the binding signal (GST-Dm-Relish) was 3.2 z-score and the binding signal (GST-Aq-NF-kB) was 4.86 z-score. For the same sequence, the binding signal (GST-Hu-p50) was 5.41 z-score.
Sequence “CCGATTAACATCAGGGAAAACAATGATGTTAATCGGGTCTTGATTCGCTTGACGCTGCTG” has a binding signal (GST-Ap-NF-kB RHD) of 3.05 z-score, a binding signal [1] of 4.96 z-score and a binding signal [2] of 6.37 z-score. It also gave a binding signal (GST-Co-NF-kB) of 5.48 z-score, a binding signal (GST-Dm-Relish) of 1.47 z-score and a binding signal (GST-Aq-NF-kB) of 3.34 z-score. For the same sequence, the binding signal (GST-Hu-p50) was 3.66 z-score.
